Data taken from PubChem BioAssay AID686979 (National Center for Advancing Translational Sciences (NCATS), 2013).
Among all 420,000 compounds or so, about 50,000 (12%) were called active. Roughly 26% stayed inconclusive and do not appear here. Calls come from the whole dose curve; as a rule, active = well fitted inhibition curve with a large enough effect; inconclusive = small, poorly fitted or top-dose-only effect; inactive = flat fitted curve, though single readings scatter. What follows is part of a selection rich in actives, with near analogues and random picks from the rest.

assay: qHTS for Inhibitors of human tyrosyl-DNA phosphodiesterase 1 (TDP1): qHTS in cells in presence of CPT; conditions: chicken DT40 Tdp1-/-;hTDP1 cells + 20 nM CPT, ATP luminescence, 48 h; series mostly up to 46.2 µM; activity change, negative = growth inhibition: at the top concentration; note: nearly all actives have a fitted effect of over 55% in size
In short: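 Chicken DT40 Tdp1-/- cells complemented with human TDP1, 400 cells/well, exposed to compounds plus 20 nM camptothecin for at least 48 h at 37 C; viability read as ATP content by CellTiter-Glo luminescence.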
% is set by controls: 0 for no effect and ±100 for the full control effect; potency is the fitted concentration of half-maximal effect.

Row | SMILES | activity change, negative = growth inhibition | Potency
1 | CCOC(=O)CC1C(=O)NCCN1C(=O)COc1ccc(Br)cc1C (configuration not stated) | -4.21% (inactive) | –
2 | Cc1cc(OCCCCOc2ccc(C#N)cc2)ccc1[N+](=O)[O-] | – | 13 µM (active)
3 | Cc1csc(NC(=O)C2=COCCO2)n1 | -2.18% (inactive) | –
4 | COc1cccc(-c2ccc3c(c2)S(=O)(=O)c2cccc(C(=O)O)c2C3=O)c1OC | 3.38% (inactive) | –
5 | Cn1cc(CN2CCCC(CO)C2)c(-c2ccc(Oc3ccccc3)cc2)n1 (configuration not stated) | -29.3% (inactive) | –
6 | Cc1ccc(SCC(=O)c2sc(-c3ccccc3)nc2C)cc1 | -15.9% (inactive) | –
7 | O=C1C2C3C=CC(C3)C2C(=O)N1c1ncc([N+](=O)[O-])s1 (configuration not stated) | – | inactive
8 | Cc1cccc(N2CCN(S(=O)(=O)c3ccc(-c4cc(C)no4)s3)CC2C)c1 (configuration not stated) | 5.36% (inactive) | –
9 | CC(OC(=O)CNC(=O)c1cccc(F)c1)C(=O)NC1CCCCC1C (configuration not stated) | -0.171% (inactive) | –
10 | CCC(=O)Nc1ccc(C(=O)N2CCN(C(=O)c3ccco3)CC2)cc1 | -9.24% (inactive) | –
11 | COc1cc(-c2noc(-c3ccc(N4CCCC4)c([N+](=O)[O-])c3)n2)cc(OC)c1OC | -2.73% (inactive) | –
12 | Cc1ccc(-c2onc(C)c2C)cc1S(=O)(=O)Nc1ccccn1 | -17.1% (inactive) | –
13 | Cc1cc(C)c(S(=O)(=O)c2cc(F)ccc2C)c(=O)[nH]1 | 2.26% (inactive) | –
14 | CCOC(=O)CSc1nc(C)cc2c1C(=O)OC2 | 1.09% (inactive) | –
15 | Fc1ccccc1CNC(=S)Nc1ccc(Cl)cc1 | – | 20.6 µM (active)
16 | Cc1cc(Nc2cccc(F)c2)n2ncnc2n1 | 5.51% (inactive) | –
17 | Cc1ccc2cccc([N+](=O)[O-])c2n1 | 3.55% (inactive) | –
18 | O=C(CCN1C(=O)/C(=C/c2cccs2)SC1=S)NNC(=O)c1cccc(O)c1 | 3.46% (inactive) | –
19 | CCOc1ccc(CCNC(=O)c2c(C)oc3ncn(C)c(=O)c23)cc1 | -20.1% (inactive) | –
20 | CCOc1ccc(C)cc1S(=O)(=O)NC1CCCCCC1 | -28.6% (inactive) | –
21 | Cc1cc(C(=O)Nc2cccc(C(F)(F)F)c2)c2c(C)nn(-c3cccc(F)c3)c2n1 | – | 18.4 µM (active)
22 | O=C(COC(=O)c1ccccc1NC(=O)c1ccco1)Nc1ccc2c(c1)OC(F)(F)O2 | -10.2% (inactive) | –
23 | c1ccc(-c2cc(-c3ccccc3)[nH]n2)cc1 | -3.11% (inactive) | –
24 | C=CCN1C(=O)C(O)(CC(=O)c2ccc(Cl)cc2)c2ccccc21 (configuration not stated) | – | 18.4 µM (active)
25 | CCOc1ccc(C(CC(=O)O)NC(=O)COc2ccccc2)cc1 (configuration not stated) | -2.55% (inactive) | –
26 | CCN1CCN(CC(=O)c2cc(OC)c(OC)c(OC)c2)CC1 | -1.2% (inactive) | –

Row | SMILES | activity change, negative = growth inhibition | Potency
27 | CCOC(=O)c1c(C)oc2cc(Br)c(OCC(N)=O)cc12 | -7.14% (inactive) | –
28 | CCCC/C(C)=N/NC(=O)NC1CCCCC1 | -4.55% (inactive) | –
29 | CC(=O)O[C@H]1CC[C@@]2(C)[C@@H](CC[C@@H]3[C@@H]2CC[C@]2(C)[C@@H](C(C)(C)O)C[C@@H]32)C1 | -27.7% (inactive) | –
30 | NS(=O)(=O)c1ccc(NC(=O)C(=O)Nc2ccc3nc4n(c(=O)c3c2)CCCCC4)cc1 | 14.5% (inactive) | –
31 | CCOc1ccc(CN2CCN(Cc3c[nH]c4ccccc34)CC2)cc1 | – | 3.66 µM (active)
32 | Cc1ccc(NC(=O)c2sccc2C)cc1[N+](=O)[O-] | 5.4% (inactive) | –
33 | Cc1cc(C)c(C#N)c(SCC(=O)N(CC(C)C)C2CCS(=O)(=O)C2)n1 (configuration not stated) | 2.6% (inactive) | –
34 | C#CCOc1ccc(/C=C2/C(=O)NN(c3ccccc3)C2=O)cc1OC | -2.2% (inactive) | –
35 | Cc1cc(OCCCN2CCN(Cc3ccccc3)CC2)ccc1[N+](=O)[O-] | – | 23.1 µM (active)
36 | Cc1cccc(OCC(=O)NCC(=O)N/N=C/c2ccc(N(C)C)cc2)c1 | -7.65% (inactive) | –
37 | Cc1ccccc1/C=C\c1nc(O)c([N+](=O)[O-])c(=O)[nH]1 | 1.6% (inactive) | –
38 | COc1cc2c(cc1OC)/C(=C/C(=O)c1ccc(NC(C)=O)cc1)NCC2 | -0.215% (inactive) | –
39 | COC(=O)c1ccc2nc(-c3ccc(OC)c(OC)c3)c(Cc3ccccc3)n2c1 | – | 23.1 µM (active)
40 | CC(=O)N/N=C/c1cc2c(cc1[N+](=O)[O-])OCO2 | 17.1% (inactive) | –
41 | Cn1c(CCc2ccccc2)nnc1SCC(N)=O | -1.76% (inactive) | –
42 | Cc1nc(CN(C)C(=O)CC2C(=O)NCCN2Cc2ccc(F)cc2)cs1 (configuration not stated) | 1.54% (inactive) | –
43 | CCC(=O)N1CCc2cc(S(=O)(=O)NC(C(=O)NCCc3ccc(C)cc3)C(C)C)ccc21 (configuration not stated) | 4.77% (inactive) | –
44 | CCOc1ccc2[nH]c3nc(SCC(=O)NC4CCCC4)nnc3c2c1 | – | 5.17 µM (active)
45 | CCCCCn1c(=O)[nH]c2cc(C(=O)Nc3ccc(F)cc3)ccc2c1=O | – | 20.6 µM (active)
46 | O=c1c([N+](=O)[O-])cccn1Cc1ccc(F)cc1Cl | – | 11.6 µM (active)
47 | CC(C)c1nc2ccc(C(=O)O)cc2[nH]1 | 20.3% (inactive) | –
48 | O=C(Nc1nnc(CCOCCOCCc2nnc(NC(=O)c3ccco3)s2)s1)c1ccco1 | -11.4% (inactive) | –
49 | C=CCn1c(=O)n(C)c2c(=O)n(C)c(=O)n(C)c21 | 22.4% (inactive) | –
50 | O=C(CCc1ccccc1)NNc1ccc(F)cc1 | -27.2% (inactive) | –
51 | Cc1ccc(S(=O)(=O)CCC(=O)OCc2ccccc2)cc1 | 7.5% (inactive) | –
52 | NS(=O)(=O)c1ccc(CCNS(=O)(=O)c2cccc3cccnc23)cc1 | 9.19% (inactive) | –

Row | SMILES | activity change, negative = growth inhibition | Potency
53 | COc1ccc(C(=S)Nc2ccccc2)cc1 | -2.36% (inactive) | –
54 | Cc1nc2ccccn2c(=O)c1NC(=O)c1cccs1 | 2.74% (inactive) | –
55 | O=C(CSc1nc2ccccc2s1)Nc1ccc(C(=O)O)cc1 | 7.64% (inactive) | –
56 | CCOC(=O)c1c(NC(=O)CCC(=O)NCc2ccco2)sc2c1CCCC2 | -15.2% (inactive) | –
57 | COC(=O)c1ccc(C(=O)NC2CC(C)(C)Cc3c2cnn3-c2ccc(F)cc2)nc1 (configuration not stated) | – | 1.84 µM (active)
58 | O=C(CSCc1c(F)cccc1Cl)NCC1CCCO1 (configuration not stated) | -10.4% (inactive) | –
59 | COc1cc(C2C(C(=O)c3cccs3)=C(O)C(=O)N2CCN2CCOCC2)ccc1OCCC(C)C (configuration not stated) | 14.9% (inactive) | –
60 | O=C(COC(=O)c1ccc(S(=O)(=O)N2CCCCCC2)cc1)Nc1ccccc1C(F)(F)F | 4.84% (inactive) | –
61 | Cc1[nH]nc(SCC(=O)NCC(C)C)c1[N+](=O)[O-] | 2.73% (inactive) | –
62 | Cc1cccc(C)c1NC(=O)C1CCCN1C(=O)OC(C)(C)C (configuration not stated) | – | 11.6 µM (active)
63 | Cc1ccc(F)c(S(=O)(=O)NC(=O)C2(C)CCN2C(=O)CCc2cccs2)c1 (configuration not stated) | -16.3% (inactive) | –
64 | CCC(=O)Nc1ccc(-c2ccc(N3CCCCC3)nn2)cc1 | -27.5% (inactive) | –
65 | O=C(NC(=O)c1ccccc1N1CCCCC1)Nc1ccc(Br)cc1 | 5.47% (inactive) | –
66 | O=C(NCCN1CCOCC1)c1cc(-c2cccs2)nc2ccccc12 | -6.74% (inactive) | –
67 | COc1ccc(CN2CN(C3CCCC3)CSC2=S)cc1 | – | 5.17 µM (active)
68 | Cc1ccc(NC(=O)CSc2nc3c([nH]c4ccccc43)c(=O)n2-c2ccccc2)cc1Cl | – | 11.6 µM (active)
69 | O=C(NN=Cc1ccc([N+](=O)[O-])cc1)C1CC1 | -7.32% (inactive) | –
70 | CCOC(=O)c1cc(-c2ccc(OC)c(S(=O)(=O)Nc3ccc(OC)cc3OC)c2)on1 | -18% (inactive) | –
71 | O=c1c(CN2CCOc3ccc(CN4CCC(Oc5cccnc5)CC4)cc3C2)coc2ccccc12 | 0.59% [at 9.04 µM] (inactive) | –
72 | O=C(Nc1cccc(C(=O)O)c1)/C(=C\c1ccccc1)NC(=O)c1ccc(Br)o1 | 3.2% (inactive) | –
73 | COc1ccc(C(=O)OCC(=O)Nc2cccc(C(C)=O)c2)cc1OC | -1.13% (inactive) | –
74 | Cc1noc2ncnc(NCc3ccccc3Cl)c12 | – | 18.4 µM (active)
75 | Oc1c(C(c2ccccn2)N2CCOCC2)ccc2cccnc12 (configuration not stated) | – | 16.4 µM (active)
76 | CCOc1ccc(NCCC(=O)c2ccc3c(c2)OCO3)cc1 | – | 25.9 µM (active)
77 | CCOC(=O)CSc1nc2c(c(=O)n(C)c(=O)n2C)n1Cc1ccccc1F | -17% (inactive) | –
78 | FC(F)(F)Oc1ccccc1C(c1nnnn1C1CCCCC1)N1CCN(C/C=C/c2ccccc2)CC1 (configuration not stated) | – | 18.4 µM (active)

Row | SMILES | activity change, negative = growth inhibition | Potency
79 | COc1cccc(NC(=O)C2CCN(c3cc(C)nc4c(-c5ccc(Cl)cc5)c(C)nn34)CC2)c1 | -3.96% (inactive) | –
80 | CN(Cc1ccc2nsnc2c1)Cc1nc(Cc2cccc(F)c2)no1 | 9.94% (inactive) | –
81 | CCOC(=O)c1sc(-c2cccc([N+](=O)[O-])c2)cc1N | 0.456% (inactive) | –
82 | Cc1ccc(Nc2nc(Cl)c(C=O)s2)cc1 | – | 18.4 µM (active)
83 | Cc1ccccc1-c1ccc2c(c1)O[C@@H](CN(C)Cc1ccc(C(=O)O)cc1)[C@@H](C)CN([C@H](C)CO)S2(=O)=O | 10.1% (inactive) | –
84 | Cc1ccc(NS(=O)(=O)c2cn(C)c(=O)n(C)c2=O)c(C)c1 | -5.84% (inactive) | –
85 | O=C(c1cc(S(=O)(=O)N2CCOCC2)ccc1Cl)N1CCOCC1 | 11% (inactive) | –
86 | CCc1nc2nc(C)c(NS(=O)(=O)c3ccc4c(c3)CCCC4)c(=O)n2[nH]1 | -0.594% (inactive) | –
87 | COc1cc2c(cc1O)C(SC)=NC(C)(C)C2 | – | 25.9 µM (active)
88 | O=c1[nH]cnc(O)c1C(c1ccc(F)cc1)c1c(O)nc[nH]c1=O | 6.39% (inactive) | –
89 | COc1ccccc1-c1ccc(C(=O)N(C)C(C)c2ccon2)c(N2CCN(c3ccccc3F)CC2)n1 (configuration not stated) | 15.9% [at 9.04 µM] (inactive) | –
90 | O=C(Nc1ccccc1)C1CC(=O)n2c(nc3ccccc32)N1 (configuration not stated) | -4.62% (inactive) | –
91 | O=C(Nc1ccc2nc(SCC(=O)N3CCc4ccccc43)sc2c1)c1ccccc1F | -18.9% (inactive) | –
92 | O=C(c1ccncc1)N1CCN(c2ccc3ccccc3n2)CC1 | -24.9% (inactive) | –
93 | O=C(NCc1ccccn1)[C@@H]1CCCN1C(=O)[C@@H]1CCCN1C(=O)c1ccccc1 | -1.15% (inactive) | –
94 | Brc1cc(/C=N/n2cnnc2)oc1Br | -27.2% (inactive) | –
95 | CCOc1ccc(NC(=O)C2CCN(S(=O)(=O)c3cc(-c4noc(C)n4)ccc3C)CC2)cc1 | -26.3% (inactive) | –
96 | COc1ccc(-c2csc(-c3cccs3)n2)cc1OC | -22.2% (inactive) | –
97 | Cc1nc([N+](=O)[O-])nn1C12CC3CC(CC(Br)(C3)C1)C2 | – | 23.1 µM (active)
98 | CCN(CC)S(=O)(=O)c1cccc(C(=O)Nc2ccccc2)c1 | – | 20.6 µM (active)
99 | CC(=O)Nc1ccc(-c2csc(NC=C3C(=O)OC(C)(C)OC3=O)n2)cc1 | -8.37% (inactive) | –
100 | CC(C)=C1SC(N2CCN(c3ccc(C)c(Cl)c3)CC2)=NC1=O | -1.1% (inactive) | –
101 | COCCN1C(=O)c2oc3c(C)cc(C)cc3c(=O)c2C1c1cccc(O)c1 (configuration not stated) | -26.3% (inactive) | –
102 | COc1ccc(C2OCC3(CO2)SC(=O)NC3=O)cc1OC (configuration not stated) | 15.1% (inactive) | –
